# Measurements reported in PubChem BioAssay AID624305 (National Center for Advancing Translational Sciences (NCATS), 2012).
# Inconclusive results are not listed. The source made the active and inactive calls. Calls come from the whole dose curve; as a rule, active = well fitted activation curve with a large enough effect; inconclusive = small, poorly fitted or top-dose-only effect; inactive = no such curve, though single readings can be large or run the other way.
# Assay: qHTS assay for re-activators of p53 using a Luc reporter: Hit Validation; note: nearly all actives have a fitted effect of over 75% in size; for activation: 0% is about no effect
# Settings: p53-responsive luciferase reporter cells, luminescence, H1299 line expressing heat-sensitive Ala138Val p53; series mostly up to 46.1 µM; activation: at the top concentration
# Procedure, shortened: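 Hit confirmation with a 1:5 dilution series, at 37 deg C for 24 hrs, in H1299 cells co-expressing temperature-sensitive p53-A138V and p53-responsive luciferase. Nocodazole served as control; luminescence read after 10 min with detection reagent.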
# Potency is the fitted concentration of half-maximal effect.
Compound,Potency,activation
COc1ccc(/C=N/Nc2nncc3ccccc23)cc1,0.0731 µM (active),–
Cc1cccc(/C(N)=N/OC(=O)c2ccc3c(c2)OCO3)c1,9.2 µM (active),–
Cc1cccc(-c2noc(CCC(=O)N3CCN(c4cc(C)ccc4C)CC3)n2)c1,23.1 µM (active),–
COc1ccc([N+](=O)[O-])cc1NC(=O)CSCc1ccc(Br)cc1,–,-26% (inactive)
Cc1ccc(-c2nnc(N(C)C(=O)C3CCCO3)s2)cn1 (stereo not drawn),–,-1.56% (inactive)
O=S(=O)(CCOc1ccccc1)c1nc2ccccc2[nH]1,–,-10.9% (inactive)
Cc1ccc(NC(=O)/C(Cl)=C/c2ccccc2)cc1C,2.06 µM (active),–
Cc1cccc(Nc2nc(N3CCOCC3)nc(N3CCOCC3)n2)c1,–,35.9% (inactive)
N/C(=N\OC(=O)c1ccccc1Cl)c1ccc(Cl)cc1,9.2 µM (active),–
Cc1ccc(C)c(C(=O)COC(=O)c2n[nH]c3ccccc23)c1,18.4 µM (active),–
COC(=O)CSc1nc2cc3c(cc2cc1C#N)OCO3,–,16.1% (inactive)
C/C(=C\COc1ccc2ccc(=O)oc2c1)CC[C@@H](O)C(C)(C)O,–,34.9% (inactive)
COc1cccc(-c2cn3nc4c(nc3n2)CCCC4)c1,0.116 µM (active),–
Cc1ccc2nc(-c3ccc(NC(=O)COC(=O)c4cncc(Br)c4)cc3)sc2c1,0.146 µM (active),–
O=C(Nc1ncc(Cc2ccccc2)s1)c1cccs1,2.59 µM (active),–
CC(C)(C)c1ccc(NC(=O)COC(=O)c2ccc(NS(=O)(=O)c3ccc(F)c(F)c3)cc2)cc1,–,-88% (inactive)
O=C(Oc1c(Cl)cc(Cl)c2cccnc12)c1cccc([N+](=O)[O-])c1,–,-63.5% (inactive)
COc1ccc(C(=O)NC2CCc3ccccc32)cc1OC1CCN(C(C)C)CC1 (stereo not drawn),–,28.6% (inactive)
Cc1cc(C)cc(OCC(=O)NNC(=O)c2ccccn2)c1,–,18.2% (inactive)

Compound,Potency,activation
C/C(=N\NC(=S)NC1CCCCC1)c1ccccc1,–,-80.2% (inactive)
Cn1c(-c2ncc(F)cc2F)cc2onc(-c3c(F)cccc3Cl)c2c1=O,2.59 µM (active),–
COc1cccc(N(C(=O)c2nc3nccc(C)n3n2)c2nc3ccccc3s2)c1,7.31 µM (active),–
S=C(Nc1ccccc1)Nc1nc2ccccc2n1CCOc1ccc(Br)cc1,–,-11.5% (inactive)
CC(=O)N1CCC(C(=O)Nc2ccc(S(=O)(=O)NCCc3ccccc3)cc2)CC1,–,7.29% (inactive)
Cc1cccc(N/C=C/C(=O)c2cccs2)c1C,0.0651 µM (active),–
CC(=O)NC1=C(Nc2ccc(N(C)C)cc2)C(=O)c2ccccc2C1=O,9.2 µM (active),–
N#C/C(=C/c1cccnc1)c1ccccc1,–,-12% (inactive)
CC(C)N1C(=O)CN(C2CCCCCC2)C(=O)C1c1ccccc1F (stereo not drawn),–,29.7% (inactive)
CC(C)(C)c1ccc(S(=O)(=O)N2CCSC2)cc1,–,-4.43% [at 9.22 µM] (inactive)
COCCn1c(C)cc(C(=O)CSc2nc3ccccc3s2)c1C,–,130% [at 9.22 µM] (inactive)
Cc1cc(C)nc(SCc2csc(-c3ccccc3)n2)n1,13 µM (active),–
O=C(N/N=C/c1ccccc1O)C1CC(=O)N(c2ccc(Cl)cc2)C1 (stereo not drawn),–,-78.6% (inactive)
Cc1ccc(C(=O)NC2CC2)cc1S(=O)(=O)N1CCOCC1,–,12.5% (inactive)
Cc1cccc(-n2c(C)cc(/C=N\NC(=O)c3cccs3)c2C)c1,1.16 µM (active),–
Cc1cc(C)c2nc(NNC(=O)c3ccc(S(=O)(=O)N4CCCC(C)C4)cc3)sc2c1 (stereo not drawn),–,-83.9% (inactive)
CCOc1ccc(OCc2cccc(C(=O)N3CCCC3)c2)cc1,0.517 µM (active),–
COc1ccc2oc(C(=O)OCC(=O)NCCN3C(=O)CSC3=O)c(C)c2c1,–,-18.8% (inactive)
Cc1nc2ccccc2nc(C)c1=NOCc1ccccc1Cl,–,4.17% (inactive)
